Source: PubChem (National Center for Advancing Translational Sciences (NCATS))
Shown are actives, neighbours in structure and some others; about 9.2% of the full set was active somewhere.
ELG1 genotoxic: induces genotoxicity in HEK293T cells with luciferase-tagged ELG1; actives 1.3% (n = 330,000); Potency, µM (doses to about 46 µM), for inactives: at the top dose activity change, positive = activation, usual class: activators; HEK293T ELG1-luciferase reporter, luminescence, 16 h; AID 504466; also: % of control where 0% means no effect; nearly all actives have a fitted effect of over 60% in size
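Genotoxicity was scored as increased ELG1-luciferase reporter signal, measured by ONE-Glo luminescence (30 min, room temperature). Compound or vehicle exposure of the HEK293T reporter cells lasted 16 hr at 37°C.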
Rab9 prom act: Rab9 promoter activation; Huh7 Rab9 promoter-luciferase reporter, luminescence, 24 h; Potency, µM (top dose mostly 9.22 µM), for inactives: at the highest dose activation, negative = inhibition, usual class: activators; actives 2.8% (n = 320,000); also: % of control where 0% means no effect; nearly all actives have a fitted effect of over 60% in size
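Huh7 cells stably carrying a Rab9 promoter-luciferase reporter, 1500 cells per well in OP-MEM I with 10% FBS, treated with compound 24 hours at 37C. Luciferase activity read by luminescence after 10 minutes with Amplite reagent.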
NPC1 promoter act: activators of NPC1 promoter | Huh7 NPC1 promoter luciferase reporter, 24 h | Potency, µM (series often up to 9.22 µM), for the others: top-dose activation, most hits filed as activators | actives 2.4% (n = 320,000); also: % of control where 0% means no effect; nearly all actives have a fitted effect of over 60% in size
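Luminescence read-out of NPC1 promoter-driven luciferase in stably transfected Huh7 cells; compounds delivered in DMSO and left 24 h at 37C, 5% CO2, qHTS titration format.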
ELG1 DNA repair: ELG1-dependent DNA repair inhibition | actives 2.3% (n = 330,000) | AID 504467 | Potency, µM (titrated, usually from 46.1 µM), without a hit: at the top dose activity change, negative = inhibition, hits mostly inhibitors | HEK293T ELG1-luciferase reporter, luminescence, 16 h; DNA damage induced by 5-fluorouridine; also: % is scaled to controls: 0 for no effect and ±100 for the full control effect; nearly all actives have a fitted effect of over 55% in size
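In this reporter screen, reduction of luminescence relative to DMSO vehicle indicated activity. Compounds and 5-fluorouridine were added together to 2,000 cells per well, incubated for 16 hr at 37 °C, then developed with ONE-Glo.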
SMN2 splice up: SMN2 splice variant enhancement. Potency, µM (top dose mostly 46.1 µM), for inactives: at the highest dose activity change, positive = activation, hits mostly activators. actives 2.8% (n = 210,000). HEK293 SMN2-luciferase splicing reporter, luminescence, 30-36 h; also: % of control where 0% means no effect; nearly all actives have a fitted effect of over 55% in size
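HEK293 cells carry an SMN2 […]–luciferase reporter in which exon 7 inclusion puts luciferase in frame. Cells were plated 10-12 h before compound addition, then incubated 30-36 h at 37C. ONE-Glo luminescence was read; sodium butyrate at 4.5 mM final served as control.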
FLuc modulator: counter-screen for miR-21 project: firefly luciferase inhibitors or activators. purified FLuc, Km substrates, luminescence inhibition. Potency, µM (titrated, usually from 57.5 µM), inactives show at the top dose activity change, negative = inhibition, hits mostly inhibitors. actives 6.9% (n = 360,000). AID 588342;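 also: plate controls were vehicle for no effect and reference inhibitor for full effect; nearly all actives have a fitted effect of over 55% in size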
Target sequence (P08659 whole entry, looked up): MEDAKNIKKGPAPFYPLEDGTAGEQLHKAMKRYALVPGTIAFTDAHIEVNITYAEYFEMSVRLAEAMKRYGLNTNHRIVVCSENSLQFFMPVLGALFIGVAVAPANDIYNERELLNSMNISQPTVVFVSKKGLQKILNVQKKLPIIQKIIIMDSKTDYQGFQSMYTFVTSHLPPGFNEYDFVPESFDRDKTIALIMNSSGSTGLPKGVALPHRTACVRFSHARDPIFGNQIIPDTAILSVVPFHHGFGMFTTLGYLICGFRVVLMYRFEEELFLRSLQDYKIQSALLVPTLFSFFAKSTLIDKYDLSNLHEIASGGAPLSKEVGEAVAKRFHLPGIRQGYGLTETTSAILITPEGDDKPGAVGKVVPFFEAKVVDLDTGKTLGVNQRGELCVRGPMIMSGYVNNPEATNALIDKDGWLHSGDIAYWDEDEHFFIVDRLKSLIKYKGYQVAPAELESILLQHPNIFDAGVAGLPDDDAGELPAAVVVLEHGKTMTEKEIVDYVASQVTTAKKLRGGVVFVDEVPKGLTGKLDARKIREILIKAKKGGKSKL
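Biochemical qHTS of compounds, final roughly 60 µM downward over six points, against 10 nM purified firefly luciferase using Km concentrations of substrates (10 uM D-luciferin, 10 uM ATP) in Tris acetate pH 7.5 buffer; luminescence output.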
Numbers without * were called inactive; [ ] = another dose, or the depositor's remark. Calls follow the shape of the dose curve; as a rule, active = well fitted curve in the direction sought with a large enough effect; inconclusive = small, poorly fitted or top-dose-only effect, or another doubt; inactive = no such curve, though single readings can be large; an effect the other way counts as inactive or inconclusive. Potency is read from the fitted curve at half-maximal effect.

What do the screens show for `C/C(N)=C(/C#N)C(=O)CSc1ccc2c(c1)OCCO2`?
ELG1 genotoxic: inconclusive; Rab9 prom act: 2.8µM*; NPC1 promoter act: 3.2µM*; ELG1 DNA repair: inconclusive; SMN2 splice up: 13µM*; FLuc modulator: 12µM*

How did Cc1cccc(NC(=O)c2c(Br)sc3c2CCCC3)c1 do in these assays?
SMN2 splice up: -18%; FLuc modulator: inconclusive

How did CN(C)/C=C/c1oc2ccc(O)cc2c1[N+](=O)[O-] do in these assays?
ELG1 genotoxic: inconclusive; Rab9 prom act: 3.2µM*; NPC1 promoter act: 26%; ELG1 DNA repair: inconclusive; SMN2 splice up: 20%; FLuc modulator: inconclusive

Results for COc1ccccc1NC(=O)CN1C(=O)C(c2ccc(F)cc2)=NC1(C)C ?
SMN2 splice up: -5%; FLuc modulator: 2%

How did O=C(O)/C=C/C(=O)c1ccc2c(c1)CCc1ccccc1-2 do in these assays?
ELG1 genotoxic: -11%; Rab9 prom act: inconclusive; NPC1 promoter act: 26%; ELG1 DNA repair: inconclusive; FLuc modulator: 24µM*

How did O=C(/C=C/c1ccc(Cl)c(Cl)c1)N1CCc2ccccc21 do in these assays?
ELG1 genotoxic: inconclusive; Rab9 prom act: 2.8µM*; NPC1 promoter act: 3.2µM*; ELG1 DNA repair: inconclusive; SMN2 splice up: 7.1µM*; FLuc modulator: inconclusive

What do the screens show for `Cc1ccc(C(=O)N(CC(C)C)c2nc3ccccc3s2)o1`?
ELG1 genotoxic: -6%; Rab9 prom act: 12%; NPC1 promoter act: 8%; ELG1 DNA repair: -1%; FLuc modulator: inconclusive

What do the screens show for `Cc1cc(C)nc(N/N=C/c2cccc3ccccc23)n1`?
ELG1 genotoxic: 9%; Rab9 prom act: -2%; NPC1 promoter act: 15%; ELG1 DNA repair: inconclusive; SMN2 splice up: 26%; FLuc modulator: 12µM*

What do the screens show for `CC(C)C(=O)Nc1cccc(-c2nc3ccccc3o2)c1`?
ELG1 genotoxic: inconclusive; Rab9 prom act: 3%; NPC1 promoter act: -1%; ELG1 DNA repair: -8%; SMN2 splice up: 15%; FLuc modulator: -13%

Results for Cc1ccc(-c2noc(-c3ccccc3C(=O)NCc3ccco3)n2)cc1 ?
ELG1 genotoxic: 6%; Rab9 prom act: 16%; NPC1 promoter act: 16%; ELG1 DNA repair: 17%; FLuc modulator: 5.4µM*

Results for O=C(/C=C/c1cccc2ccccc12)N1CCOCC1 ?
ELG1 genotoxic: inconclusive; Rab9 prom act: inconclusive; NPC1 promoter act: inconclusive; ELG1 DNA repair: inconclusive; FLuc modulator: 15µM*

Results for Cc1ccc(S(=O)(=O)N2CCOCC2)cc1NC(=O)CNCc1ccccc1Cl ?
ELG1 genotoxic: -2%; Rab9 prom act: -3%; NPC1 promoter act: -5%; ELG1 DNA repair: inconclusive; FLuc modulator: 15%

What do the screens show for `COc1ccccc1N1CCN(C(=S)Nc2ccc(F)cc2)CC1`?
ELG1 genotoxic: 7%; Rab9 prom act: 5%; NPC1 promoter act: -3%; ELG1 DNA repair: inconclusive; FLuc modulator: -7%

Results for O=C(O)c1ccccc1Nc1ccccc1 ?
ELG1 genotoxic: 1%; Rab9 prom act: 14%[46.1 µM]; NPC1 promoter act: 8%[46.1 µM]; ELG1 DNA repair: 9%; SMN2 splice up: -8%; FLuc modulator: -12%

How did COc1ccc(-n2cc(CNCc3cccnc3)c(-c3cccc(F)c3)n2)cc1 do in these assays?
ELG1 genotoxic: -6%; Rab9 prom act: -4%; NPC1 promoter act: 1%; ELG1 DNA repair: -19%; FLuc modulator: 9.5µM*

What do the screens show for `O=c1cc2[nH]c3ccccc3c(=O)n2nc1-c1ccccc1`?
ELG1 genotoxic: 13µM*; Rab9 prom act: inconclusive; NPC1 promoter act: inconclusive; ELG1 DNA repair: inconclusive; SMN2 splice up: 22%; FLuc modulator: 19µM*
